# In PubChem BioAssay:
# What was measured:
# [1] = target: PEG-3 (UniProt Q6IN02); assay: Peg3 promoter luciferase inhibitors, potency, dose response, cell-based, HeLa, CREF/GAPDH counter-screen panel (AID 624167); conditions: CREF/GAPDH counter-screens; HeLa PEG-Prom luciferase reporter, overnight, run 1, dose range 1, at 100 µM (top of the series) unless noted
# [2] = target: PEG-3 (UniProt Q6IN02); assay: as above; conditions: CREF/GAPDH counter-screens; HeLa PEG-Prom luciferase reporter, overnight, run 2, dose range 1, at 100 µM (top of the series) unless noted
# [3] = target: Tumor necrosis factor receptor superfamily member 10B (Homo sapiens) (UniProt O14763); assay: caspase-8 TRAIL sensitization, hit retest, confirmation, cell-based, NB7+caspase-8, with/without TRAIL, luminescence panel (AID 651596); conditions: NB7 neuroblastoma + caspase-8, TRAIL sensitization, luminescence viability, with TRAIL, mean of runs, at 10 µM, stronger effect = higher value
# [4] = as above; conditions: NB7 neuroblastoma + caspase-8, without TRAIL, luminescence viability, without TRAIL, mean of runs, at 10 µM
# [5] = inhibitors of PAF-induced NFkB signaling in CF airway cells, dose response, cell-based, uHTS hits, panel, cytotoxicity readout (AID 624344); conditions: CF bronchial epithelial cells, PAF-induced NFkB reporter inhibition, with PAF, run 1; at 79 µM (top of the series) unless noted
# [6] = as above; conditions: CF bronchial epithelial cells, PAF-induced NFkB reporter inhibition, with PAF, run 2; at 79 µM (top of the series) unless noted
# Chain of PEG-3 (Q6IN02 whole entry, looked up): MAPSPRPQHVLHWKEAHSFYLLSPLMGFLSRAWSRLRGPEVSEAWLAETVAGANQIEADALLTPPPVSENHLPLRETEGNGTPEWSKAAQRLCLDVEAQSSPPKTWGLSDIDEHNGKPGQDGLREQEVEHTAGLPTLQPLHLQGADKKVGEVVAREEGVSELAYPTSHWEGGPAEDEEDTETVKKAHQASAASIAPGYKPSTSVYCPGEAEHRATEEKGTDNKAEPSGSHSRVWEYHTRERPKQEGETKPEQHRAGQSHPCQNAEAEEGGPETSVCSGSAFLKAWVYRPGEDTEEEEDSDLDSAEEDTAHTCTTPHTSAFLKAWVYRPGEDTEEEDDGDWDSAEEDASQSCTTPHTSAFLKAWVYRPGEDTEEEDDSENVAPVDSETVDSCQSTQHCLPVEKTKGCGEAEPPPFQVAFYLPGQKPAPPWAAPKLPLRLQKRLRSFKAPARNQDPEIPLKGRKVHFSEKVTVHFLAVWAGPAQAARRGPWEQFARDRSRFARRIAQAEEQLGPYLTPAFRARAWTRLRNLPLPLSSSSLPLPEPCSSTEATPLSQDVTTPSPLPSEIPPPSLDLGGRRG
# Chain of Tumor necrosis factor receptor superfamily member 10B (Homo sapiens) (O14763 whole entry, looked up): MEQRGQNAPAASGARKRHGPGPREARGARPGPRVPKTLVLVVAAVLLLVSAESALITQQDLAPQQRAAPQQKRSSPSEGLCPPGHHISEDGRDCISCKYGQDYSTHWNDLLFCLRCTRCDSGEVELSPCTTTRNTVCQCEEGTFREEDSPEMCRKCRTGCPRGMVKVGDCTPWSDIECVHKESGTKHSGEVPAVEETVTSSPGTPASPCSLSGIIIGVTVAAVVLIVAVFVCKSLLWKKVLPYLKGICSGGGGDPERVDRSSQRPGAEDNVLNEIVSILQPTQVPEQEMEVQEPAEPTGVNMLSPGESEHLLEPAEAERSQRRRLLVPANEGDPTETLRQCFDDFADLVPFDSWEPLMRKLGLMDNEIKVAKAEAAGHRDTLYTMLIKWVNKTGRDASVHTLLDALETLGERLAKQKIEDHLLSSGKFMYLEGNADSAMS
SMILES,inhibition [1],inhibition [2],activity [3],activity [4],inhibition [5],inhibition [6]
COC(=O)c1c(NC(=O)c2ccc([N+](=O)[O-])o2)sc2c1CCN(C(C)C)C2,95%,99.1%,46.9%,88.7%,,
CC1(O)CC(c2ccc(Cl)cc2)=NN1C(=O)c1ccc(Cl)cc1 (configuration not stated),,,,,109%,78.5%
COCCn1c(C)cc(C2=NNC(=NC3CC3)SC2)c1C,99.2%,101%,91.5%,90.3%,,
Cc1cc(C)c2sc(N(CCCN(C)C)C(=O)c3ccc(S(=O)(=O)N(C)C4CCCCC4)cc3)nc2c1,98.8%,101%,17.8%,4.92%,,
Cc1ccc(S(=O)(=O)Nc2cccc3ncccc23)s1,,,,,107%,97%
Nc1ncc([N+](=O)[O-])c(N2CCCCCC2)n1,,,,,115%,104%
CCOC(=O)Oc1c(OC)cc(C(=O)O[C@@H]2C[C@@H]3CN4CCc5c([nH]c6cc(OC)ccc56)[C@H]4C[C@@H]3[C@H](C(=O)OC)[C@H]2OC)cc1OC,,,,,54.6%,42.4%
CC1CCCCN1S(=O)(=O)c1ccc(C(=O)N(CCCN(C)C)c2nc3ccc(Br)cc3s2)cc1 (configuration not stated),102%,102%,22.4%,17.7%,,
CCOC(=O)c1c(C)c2c(=O)[nH]cnc2n1-c1ccccc1,,,,,110%,104%
Nc1nc(CCl)nc(Nc2cccc3ccccc23)n1,102%,100%,99.8%,98.7%,,
CC(C)(C)C(=O)Nc1cc2nn(-c3ccccc3)nc2cc1Cl,92.3%,90.1%,98.2%,97.7%,,
CS(=O)(=O)c1ncc(Cl)c(C(=O)Nc2ccc(OC(F)F)cc2)n1,,,,,91.4%,90.1%
CCCCCCCCCCCCCCCC(O)C[N+](C)(C)CCO (configuration not stated),102%,98.9%,95.8%,97.1%,,
COC(=O)C1=C(C)N(Cc2ccccc2)C(=NCCc2c[nH]c3ccccc23)N[C@H]1c1cccc(C(F)(F)F)c1,101%,99.9%,17.3%,44.5%,,
COC(=O)c1ccc2c(c1)C(C)(C)C(/C=C/c1ccccc1O)=[N+]2C,,,,,81.4%,80.5%
COCCn1c(C)cc(C(=O)COC(=O)c2ccccc2Br)c1C,95.9%,94.1%,79.5%,76.5%,,
CN1OC[C@@H]2CN[C@H](c3ccc(-c4cc5ccccc5o4)cc3)C[C@@H]21,98%,101%,90.1%,90.9%,,

SMILES,inhibition [1],inhibition [2],activity [3],activity [4],inhibition [5],inhibition [6]
O=Nc1c(O)n(Cc2c(Cl)cccc2Cl)c2ccccc12,,,,,103%,115%
CCCC(=O)N1CCCC(c2cc(C(=O)Nc3ccccc3)no2)C1 (configuration not stated),85.5%,90.8%,52.6%,37.5%,,
C=C1C(=O)[C@]23C[C@H]1CC[C@H]2[C@]1(C)[C@@H](OC(C)=O)CC[C@@](C)(C(=O)O)[C@H]1C[C@@H]3O,,,,,97.6%,94%
CCN1CCN(c2ccc(S(=O)(=O)N3CCOCC3)cc2NC(=O)/C=C/c2ccc([N+](=O)[O-])cc2)CC1,100%,89.1%,50.9%,62.1%,,
Cc1ccc2sc(N(CCCN(C)C)C(=O)c3ccc(S(=O)(=O)N4CCc5ccccc5C4)cc3)nc2c1C,82.2%,74.5%,75%,87%,,
CC(C)=CCc1c(O)cc(O)c2c1OC(c1ccc(O)cc1)CC2=O (configuration not stated),,,,,93.2%,108%
CC(C)C[C@@H]1NC(=O)[C@H](Cc2ccccc2)N(C)C(=O)[C@H](C)NC(=O)c2ccccc2NC(=O)[C@H](Cc2ccc(O)cc2)N(C)C1=O,,,,,102%,103%
O=C(NNC(=S)Nc1cccc(C(F)(F)F)c1)c1cccc(Cl)c1,,,,,115%,93.8%
Cc1ccc(N(Cc2cc(=O)[nH]c3ccccc23)C(=O)CCl)c(C)c1,101%,99.2%,96.8%,96.5%,,
COc1ccc(-n2nc(C(=O)NCC(=O)Nc3cc(OC)c(OC)c(OC)c3)c3ccccc3c2=O)cc1OC,,,,,102%,101%
CC(=O)c1c(O)cc2c3c1OC(C)(C)C1CCC(C)(CC31)O2 (configuration not stated),,,,,111%,99%
CCOc1cc(/C=N/N=C(N)N)ccc1OCc1ccc(Cl)cc1,99.3%,98.5%,70%,96.9%,,
CC1(C)Oc2cc3oc(-c4cc(O)cc(O)c4)cc3cc2CC1O (configuration not stated),93.6%,94.6%,81.8%,75.9%,,
CCn1c(C)cc(C(=O)COC(=O)c2ccccc2[N+](=O)[O-])c1C,99%,99%,94.7%,93.3%,,
c1cc(-c2nnc3sc(C4CCCCC4)nn23)ccn1,,,,,102%,109%
O=C(NCCCSc1ccccc1)c1cc(Br)ccc1O,,,,,110%,103%
COc1ccc(/C=C/C(=O)c2cc(F)ccc2OC(=O)c2ccccc2C)cc1OC,,,,,4.66%,90.3%
